# In PubChem BioAssay:
# Assay: compound binding in COS7 lysate, probe aLAP1, primary screen, cell lysate, small-molecule microarray (AID 1124);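 further: lysate comes from COS7 cells expressing LAP1 and is applied at 0.3 µg/mL; score merges spot fluorescence near 667 nm with signal-to-noise over triplicate slides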
# Details: probe aLAP1, fluorescence, higher = more signal
row,SMILES,composite z-score
1,COCCCNC(=O)[C@@]1(Sc2ccc(C)cc2)CC(=O)N(C2CCCCC2)[C@@H]1c1ccc(CO)cc1I,0.0839
2,[N-]=[N+]=NCc1ccccc1C[C@]1(C(=O)O)COC(c2ccc(OCCCO)cc2)=N1,-0.369
3,COC(=O)[C@@]1(Cc2ccc(OC)cc2)[C@H]2c3cc(C(=O)N(C)C)n(Cc4ccsc4Br)c3C[C@H]2CN1C(=O)c1ccccc1,0.107
4,CCCCC(=C=CC[C@@H](O)c1ccc(OCCO)cc1)C[C@@H](O)c1ccccn1,0.209
5,O=C1NC(=O)C2C1C=CC(C(O)c1cccc(O)c1)N2Nc1ccc(Cl)cc1Cl (centres undefined),-0.452
6,[N-]=[N+]=NCc1ccccc1C[C@]1(C(=O)NCc2ccccc2)N=C(c2ccc(OCCCO)cc2)O[C@H]1c1ccccc1CN=[N+]=[N-],0.478
7,O=C1O[C@H](c2ccccc2)[C@H](c2ccccc2)N2[C@H]1[C@@H](C(=O)N1CCN(c3ncccn3)CC1)[C@]1(C(=O)Nc3ccccc31)[C@H]2c1ccc(O)cc1,0.445
8,COC(=O)[C@@]1(Cc2ccc(F)cc2)[C@H]2c3cc(C(=O)N4CCCC4)n(CCO)c3C[C@H]2CN1C(=O)c1ccccc1,0.393
9,O=C1NC(=O)C2C1C=CC(C(O)c1ccc(F)cc1)N2Nc1ccccn1 (centres undefined),-0.393
10,CC[C@H](C)C(=O)O[C@H]1CC[C@]2(C)C3=C(CCC2C1(C)C)[C@]1(C)CC[C@H]([C@H](C)CCCC(C)C)[C@@]1(C)CC3 (some centres undefined),-0.329
11,CCCC[C@H]1OB(O)C[C@H]2C1=C(COC)C[C@H]1C(=O)C=CC(=O)[C@H]12,-0.236
12,CCCCCCCCCCC(O)C1C=CC2C(=O)N(C)C(=O)C2N1N1CCCCC1 (centres undefined),0.582
13,C=CC[C@]1(C(=O)NCCCOC)N=C(c2ccc(OCCCO)cc2)O[C@H]1c1ccccc1,0.648
14,CC1CC/C=C\[C@H]2OC34C=CCN(c5ccc(Cl)cc5)C(=O)[C@H]3N(CCCO)C(=O)[C@]4(C)C2C(=O)O1 (some centres undefined),0.569
15,C=C(CC1([C@@H](NP(=O)(c2ccccc2)c2ccccc2)[C@H]2C[C@@H]2CCN(C(=O)OCC)S(=O)(=O)c2ccc(C)cc2)CC1)c1ccccc1,0.319
16,COCC1=C([C@H](O)CCc2ccccc2)[C@H](CO)n2c(=O)n(-c3ccccc3)c(=O)n2C1,-0.469
17,COC(=O)c1ccc([C@H](NC(=O)c2ccccc2)[C@]2(C)C[C@H]2C2CCCCC2)cc1,0.416
18,COCCOC(=O)N1C(=O)[C@@]2(c3cc(C#CC4=CCCCC4)ccc31)[C@H](c1ccccc1OCCO)N1[C@H](c3ccccc3)[C@H](c3ccccc3)OC(=O)[C@H]1[C@@H]2C(N)=O,0.561
19,C=CCC(OC(C)=O)[C@@H]1[C@@H](N(Cc2cc3ccccc3o2)C(=O)Cc2ccc(OC)cc2)c2cc(OCCCO)ccc2N1C(=O)Cc1ccc2ccccc2c1 (some centres undefined),-0.185
20,COc1ccc([Si](C)(C)[C@H]2[C@H](CCO)O[C@@]3(C(=O)N(Cc4ccccc4)c4ccc(N(C=O)c5ccccc5)cc43)[C@@H]2C)cc1,0.0964
21,CC(C)CNC(=O)[C@@H]1c2ccccc2C(=O)N(Cc2ccccc2Cl)[C@H]1c1ccc(CO)cc1,0.397
22,CCCCNC(=O)c1ccc(C#C[Si](C)(C)C)c(OC(C)=O)c1,0.0462
23,COc1cc2c(cc1O)C(c1ccc(CN3CCCC3)cc1)N(Cc1cccc(OC(F)(F)F)c1)CC2 (centres undefined),0.637
24,C=CCOC(=O)[C@H]1[C@@H]2C(=O)O[C@@H](c3ccccc3)[C@@H](c3ccccc3)N2[C@@H](c2ccc(OCCOC(=O)[C@H]3C[C@H]4C(=O)NCC(=O)N4[C@H]3c3ccc(O)cc3)cc2)[C@]12C(=O)Nc1ccc(I)cc12,0.0174
25,NC(=O)N1C(=O)C2C(C1=O)C1C=C(CCCO)C2C(c2ccc(CN3CCCC3)cc2)N1Cc1cccc(OC(F)(F)F)c1 (centres undefined),0.0715
26,C=C(CCCC)C(=O)CC[C@H](OC(C)=O)c1ccccc1OCCO,0.277
27,C=CCC(OC(C)=O)[C@@H]1[C@@H](N(Cc2cccc3ccccc23)C(=O)c2ccc(-c3ccccc3)cc2)c2cc(OCCCO)ccc2N1C(=O)c1ccc2ccccc2n1 (some centres undefined),0.649
28,COC(=O)[C@@]1(Cc2ccccc2)[C@@H]2[C@@H](CC(=O)[C@H]2CC(=O)C(=O)N(C)C)CN1C(=O)c1ccccc1,0.712
29,COCCOC(=O)N1C(=O)[C@@]2(c3cc(C#Cc4ccc(OC)cc4)ccc31)[C@H](C(=O)Nc1nc3ccccc3s1)[C@H]1C(=O)O[C@H](c3ccccc3)[C@H](c3ccccc3)N1[C@@H]2c1ccccc1OCCO,0.304
